IL-1B inflam inh – blocks inflammasome-driven IL-1 beta release | THP-1 LPS/ATP IL-1B secretion, AlphaLISA, 16 h; stronger effect = lower value | activity change, % at 57.5 µM | hit rate 4.7% among 360,000 | AID 743279; in the data active = activity change below about -50%; inconclusive = mostly about -30% to -49%
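Secreted IL-1B measured by AlphaLISA bead assay after 16 h compound exposure of THP-1 cells; compounds (final up to 57.5 uM) added 1 h before LPS (250 ng/mL) and ATP (1.25 mM) stimulation; lower signal means less secretion.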
Gal4-VP16 FLuc – Gal4-VP16 reporter inhibition counter-screen | hit rate 3.5% among 310,000 | Drosophila S2 Gal4-VP16 UAS-luciferase, luminescence, 20 h | Potency, µM (highest dose often 53.6 µM), for inactives: top-dose activity, negative = inhibition, actives largely listed as inhibitors | AID 2546;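 note: Gal4-VP16 expression switched on by copper sulfate through the metallothionein promoter; potency is the fitted concentration of half-maximal effect; nearly all actives have a fitted effect of over 50% in size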
RORg inh – ROR gamma (mouse) transcription inhibition; P51450; Drosophila S2 Gal4-RORgamma UAS-luciferase reporter, 20 h; Potency, µM (doses to about 53.6 µM), without a hit: top-dose activity change, negative = inhibition, actives largely listed as inhibitors; hit rate 5.4% among 310,000; AID 2551; note: potency is the fitted concentration of half-maximal effect; nearly all actives have a fitted effect of over 60% in size
Target sequence (P51450 whole entry, looked up, the tested form may be a part): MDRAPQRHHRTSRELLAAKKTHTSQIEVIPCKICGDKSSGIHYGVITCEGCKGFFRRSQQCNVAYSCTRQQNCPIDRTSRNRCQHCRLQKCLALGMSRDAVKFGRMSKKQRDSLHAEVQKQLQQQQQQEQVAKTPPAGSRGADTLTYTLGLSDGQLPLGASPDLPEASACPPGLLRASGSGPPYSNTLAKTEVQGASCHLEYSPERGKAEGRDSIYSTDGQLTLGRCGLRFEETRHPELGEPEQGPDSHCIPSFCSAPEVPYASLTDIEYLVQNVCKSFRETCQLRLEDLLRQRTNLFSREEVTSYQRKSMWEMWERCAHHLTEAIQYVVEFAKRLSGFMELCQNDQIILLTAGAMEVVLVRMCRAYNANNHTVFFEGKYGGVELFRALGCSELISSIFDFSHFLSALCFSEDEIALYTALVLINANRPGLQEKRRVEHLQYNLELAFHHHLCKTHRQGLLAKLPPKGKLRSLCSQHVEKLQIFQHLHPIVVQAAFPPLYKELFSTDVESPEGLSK
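Luminescence from a UAS-regulated Photinus luciferase reporter in stably transfected Drosophila Schneider cells is measured; decreased signal marks ROR gamma inhibition. Fusion expression is induced by 700 uM copper sulfate for 20 hr.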
DT40 TDP1 CPT – DT40-hTDP1 cell growth loss with CPT. chicken DT40 Tdp1-/-;hTDP1 cells + 20 nM CPT, ATP luminescence, 48 h. Potency, µM (titrated, usually from 46.2 µM), inactives show top-dose activity change, negative = growth inhibition, usual class: inhibitors. hit rate 12% among 420,000. AID 686979; note: potency is the fitted concentration of half-maximal effect; nearly all actives have a fitted effect of over 55% in size
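Chicken DT40 Tdp1-/- cells stably complemented with human TDP1 were seeded at 400 cells/well in medium containing 20 nM camptothecin, exposed to pin-transferred compounds, and grown at 37 °C for at least 48 hr. Viability was read as ATP luminescence.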
LDHA inh – blocks human lactate dehydrogenase A; purified LDHA, NADH/diaphorase-resazurin fluorescence; stronger effect = lower value; activity change, % (values are at about 110 or 230 µM); hit rate 0.15% among 480,000; AID 1347041; in the data active = activity change below about -30%; inconclusive = mostly about -25% to -30%;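 note: plate controls were DMSO wells for no effect and wells without enzyme for full effect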
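Enzyme activity of human lactate dehydrogenase 5 (2 nM; 0.06 mM NADH, 0.2 mM pyruvate, 5 min, RT) is measured via a resazurin/diaphorase fluorescence readout of residual NADH.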
DT40 TDP1 no CPT – qHTS for Inhibitors of human tyrosyl-DNA phosphodiesterase 1 (TDP1): qHTS in cells in absence of CPT. DT40 Tdp1-/- hTDP1 cells, no CPT, ATP luminescence, 48 h. Potency, µM (highest dose often 46.2 µM), for the others: at the top dose activity change, negative = growth inhibition, most hits filed as inhibitors. hit rate 15% among 420,000. AID 686978, 2013; note: potency is the fitted concentration of half-maximal effect; nearly all actives have a fitted effect of over 55% in size
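Growth kinetics read by CellTiter-Glo luminescence after ≥48 hr at 37 °C. Cells: DT40 Tdp1-/- stably carrying human TDP1, 400 per well, compound exposure in the absence of CPT (DMSO vehicle).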
Active calls of the source: *; ? = inconclusive; nt = not tested or not shown; [ ] = dose if it differs, or a comment. Only some compounds are listed: those with a hit (about 18% of all), similar ones and a draw of the others. Unless noted, calls come from the whole dose curve; as a rule, active = well fitted curve in the direction sought with a large enough effect; inconclusive = small, poorly fitted or top-dose-only effect, or another doubt; inactive = no such curve, though single readings can be large; an effect the other way counts as inactive or inconclusive. Unless noted, % is set by controls: 0 for no effect and ±100 for the full control effect.

SMILES	IL-1B inflam inh	Gal4-VP16 FLuc	RORg inh	DT40 TDP1 CPT	LDHA inh	DT40 TDP1 no CPT
COc1ccccc1N(C)S(=O)(=O)c1ccc(C(=O)Nc2cccc(Br)c2)cc1	-60*	nt	nt	?	-9	16µM*
C(#Cc1ccccc1)CN1CCCC1	nt	nt	nt	nt	10	nt
CC(C)N(C)C(=O)CSc1nc(NC2CC2)c2ccccc2n1	nt	nt	nt	nt	-3	nt
O=C(NN=C1CCCCC1)c1sc2ccccc2c1Cl	nt	nt	nt	nt	1	nt
Fc1ccc(/C=N/NC(=S)NCc2ccccc2)cc1F	nt	nt	nt	nt	1	nt
CCOC(=O)C1(Cc2cccc(OC)c2)CCN(Cc2cc(OC)ccc2OC)CC1	-67*	1%	-1%	?	-8	16µM*
CC1=C(C(=O)OC2CCCC2)C(c2coc3ccccc3c2=O)C2=C(CC(C)(C)CC2=O)N1 (stereo unspecified)	-11	-15%	7%	16µM*	0	?
Cc1ccc(N2CCN(C(=O)c3nn(C)c4c3CS(=O)(=O)c3ccccc3-4)CC2)c(C)c1	-21	-20%	34%	18µM*	0	21µM*
NC(=O)c1c(NC(=S)Nc2ccc(F)cc2)sc2c1CCCC2	-9	-87%	10µM*	2%	0	-27%
Cc1cc(N2CCC(C)CC2)nc2ccc(NC(=O)Cc3ccccc3Br)cc12	nt	nt	nt	21µM*	-11	13µM*
CCn1c(=O)cc(OCC(=O)N2CCN(c3ccc(C)cc3)C(C)C2)c2ccccc21 (stereo unspecified)	nt	nt	nt	7.3µM*	4	6.5µM*
O=C(CCc1c[nH]c2ccccc12)Nc1ccc(Oc2ccccc2)cc1	nt	nt	nt	nt	-25	nt
O=C(C1=C[C@@H](c2ccc(C(F)(F)F)cc2)C[C@@H](OCCCCO)O1)N1CCN(Cc2ccc3c(c2)OCO3)CC1	?	-12%	37%	18µM*	1	?
CCOc1cc2[nH]c(=S)n(Cc3ccc(C(=O)NCCCOC)cc3)c(=O)c2cc1OCC	21	-29%	?	-23%	0	0%
CCn1c(N2CCN(S(=O)(=O)c3ccc(F)cc3)CC2)nc2ccccc21	-59*	0%	23%	?	-14	15µM*
O=C(CCCc1c[nH]c2ccccc12)NCc1ccc(F)cc1	nt	nt	nt	nt	-10	nt
COc1ccc(CCNC(=O)CSc2nc(Cl)nc3nc[nH]c23)cc1OC	nt	nt	nt	nt	0	nt
Cc1ccc(CNC(=O)CN(C)S(=O)(=O)c2ccc3c(c2)c(=O)n(C)c(=O)n3C)cc1	nt	nt	nt	-8%	-8	-6%
Cc1ccc(C)c(-c2cn3ccccc3n2)c1	nt	nt	nt	nt	5	nt
S=C1NCCc2ccc(Cl)cc2C1c1ccccc1Cl (stereo unspecified)	-1	3.5µM*	5µM*	?	-11	?
OC(c1ccccc1)c1nc(-c2csc3ccccc23)cs1 (stereo unspecified)	69	nt	nt	?	-2	-2%
C#CCOCCOCCOCCNc1nc(N2CCN(C(=O)CCCCCCCCCCNC(=O)Cn3cc(CCCCCN)nn3)CC2)nc(N2CCN(C(=O)CCCCCCCCCCNC(=O)[C@@H]([C@H](C)O)n3cc(C)nn3)CC2)n1	-20	nt	nt	?	0	?
S=C(NCc1ccc(Cl)cc1)NCc1ccccn1	8	?	16µM*	-21%	-9	24%
CNC(=O)c1c(NC(=O)C(C)C)sc2c1CCC2	18	-12%	4%	-28%	1	?
COC(=O)NC(c1ccccc1)c1ccccc1	nt	nt	nt	nt	-2	nt
SMILES	IL-1B inflam inh	Gal4-VP16 FLuc	RORg inh	DT40 TDP1 CPT	LDHA inh	DT40 TDP1 no CPT
COc1cccc(-c2nc(-c3ccc(Br)cc3)no2)c1OC	nt	nt	nt	nt	-17	nt
C=CCOC(=O)COc1ccc2oc(=O)cc(-c3cc4cccc(OC)c4o3)c2c1	nt	nt	nt	nt	2	nt
CC1=CC(C)(C)NC(=S)N1c1ccc(C)c(C)c1	-1	4.5µM*	0.56µM*	?	-4	?
COc1ccc(-c2nc(NC(=O)c3ccccc3)sc2-c2ccc([N+](=O)[O-])cc2)cc1	3	6%	-18%	2%	-7	-18%
Cc1ccc2cc(/C=C/C(=O)c3ccco3)c(Cl)nc2c1	nt	?	?	10µM*	-1	21µM*
Cc1ccc(-c2n[nH]c(=O)c3ccccc23)cc1S(=O)(=O)N1CCC(C)CC1	nt	nt	nt	nt	10	nt
CCN(C(=O)COC(=O)c1cc(-c2cccs2)nc2ccccc12)C1CCS(=O)(=O)C1 (stereo unspecified)	-54*	-13%	2%	-4%	-5	-15%
CC1(C)CC2CC(C)(CN2C(=O)c2ccc([N+](=O)[O-])cc2)C1 (stereo unspecified)	0	-3%	35%	21µM*	-3	?
CCc1cccc(CC)c1NC(=O)COC(=O)c1cc(OC)c(OC)cc1OC	nt	nt	nt	nt	3	nt
CC(C)c1ccc(NC(=O)c2ccc(CN3CC(=O)N4CCCCC4C3=O)cc2)cc1 (stereo unspecified)	nt	nt	nt	?	-5	16µM*
CN(C(=O)/C=C/c1cnc2ccccc2c1)C1CCCCC1	-58*	-27%	?	-19%	-12	?
O=C(Nc1ccccc1)NC1CCCCC1	-12	17%	23%	-6%	-1	2%
N#CCCN1CCN(CCC#N)CC1	9	-3%	-7%	0%	1	12%
CCOC(=O)N1CCN(Cc2nc3ccc([N+](=O)[O-])cc3c(=O)n2-c2ccccc2F)CC1	31	-22%	5%	?	-1	23µM*
COc1ccc(OC)c(COC(=O)c2cc(OC)ccc2Br)c1	nt	nt	nt	nt	13	nt
CC(=O)N1CCC(=NNC(=O)c2cc3ccccc3cc2O)CC1	2	-10%	10µM*	-24%	9	?
CCOc1ccc(N2CC(c3nc4ccccc4n3CCOc3ccc(CC)cc3)CC2=O)cc1 (stereo unspecified)	nt	nt	nt	?	-4	?
O=C(CSc1nc(-c2ccc(Cl)cc2)nc2c1Cc1ccccc1O2)N1CCCCC1	nt	nt	nt	1%	-6	-14%
Cc1cc(OCc2nc3c(C)cccc3[nH]2)ccc1Cl	nt	nt	nt	nt	-16	nt
